{"source": "PubChem BioAssay (Tox21)", "note": "Results filed as inconclusive are left out. Entries that show only a call come without a potency. Calls of active or inactive are those of the source. Calls come from the whole dose curve; as a rule, active = well fitted inhibition curve with a large enough effect in the signal ratio in the repeat runs, with a control signal flat; inconclusive = weak or mixed curves, or effect the other way; inactive = flat fitted curve, though single readings scatter; the % refers to the signal ratio. Potency is the fitted concentration of half-maximal effect.", "data": [{"biological_target": "D(2) dopamine receptor (Homo sapiens) (UniProt P14416)", "sequence (P14416 whole entry, looked up)": "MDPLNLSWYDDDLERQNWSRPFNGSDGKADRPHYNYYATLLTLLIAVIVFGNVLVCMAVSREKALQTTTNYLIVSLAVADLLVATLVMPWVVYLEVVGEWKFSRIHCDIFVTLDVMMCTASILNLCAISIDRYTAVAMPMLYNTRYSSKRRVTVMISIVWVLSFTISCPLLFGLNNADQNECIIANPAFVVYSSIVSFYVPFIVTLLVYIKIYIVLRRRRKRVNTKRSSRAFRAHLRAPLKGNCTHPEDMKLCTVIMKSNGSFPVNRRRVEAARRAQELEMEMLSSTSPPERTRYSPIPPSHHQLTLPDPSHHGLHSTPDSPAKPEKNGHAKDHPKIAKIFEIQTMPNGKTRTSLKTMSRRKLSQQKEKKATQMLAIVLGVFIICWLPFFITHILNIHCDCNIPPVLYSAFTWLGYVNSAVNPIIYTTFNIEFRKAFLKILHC", "test": "Dopamine D2 receptor (DRD2) small molecule antagonists, cell-based qHTS assay (AID 1963595)", "details": "HEK293-DRD2 cAMP HTRF antagonist mode; series mostly up to 92.4 µM", "source_text": "National Center for Advancing Translational Sciences [NCATS]\nDivision of Preclinical Innovation [DPI]\nU.S. Environmental Protection Agency [EPA]\nNational Institutes of Environmental Health Sciences [NIEHS]\nNational Toxicology Program [NTP]\nU.S. Food and Drug Administration [FDA]\nDRD2 is the D2 subtype of the dopamine receptor, which is coupled to Gi subtype of G protein-coupled receptor. This G protein-coupled receptor inhibits adenylyl cyclase activity. The DRD2-HEK293 cell line stably expressing D2 dopamine receptor can be used for screening agonists and antagonists of interactions between D2 and its ligands. The Hek293-DRD2 cAMP assay is based on HTRF technology. It measures changes of cAMP accumulation in response to Gi coupled GPCR activation or inhibition.\nTox21 Assay Protocol Summary:\nDRD2-Hek293 cells were dispensed at 600 cells/3uL/well in 1536-well white plates using a Multidrop Dispenser. After the assay plates were incubated at a 37 C/5% CO2 incubator for 24 h, 1 uL of Ro20-1724 at final concentration of 0.1 mM was transferred to the assay plate by a Flying Reagent Dispenser. Following Ro20-1724 addition, 23 nL of compound dissolved in DMSO, positive controls or DMSO only was added to the assay plates via Wako pintool station. The assay plates were incubated at room temperature for 10 min. Next, 1 uL of mixture of NKH477 (final concentration at 200 nM) and quinpirole (final concentration at 12 nM) was added into the plates. After the assay plates were incubated at room temperature for an additional 30 min, 2.5 ul/well of cAMP-d2 and 2.5 ul/well of anti-cAMP-cryptate were added respectively into the assay plates using a Flying Reagent Dispenser. The plates were incubated at room temperature for 1 h. The fluorescence intensity in the plates was measured at 340 nm excitation and 665 & 620 nm emission by an Envision plate reader.", "values": [{"smiles": "CCCCC(=O)OCC(=O)[C@H]1[C@H](C)C[C@H]2[C@@H]3C[C@H](F)C4=CC(=O)C=C[C@]4(C)[C@@]3(F)[C@@H](O)C[C@@]21C", "Potency": "inactive"}, {"smiles": "Cn1c(N)c(N=O)c(=O)n(C)c1=O", "Potency": "inactive"}, {"smiles": "CCOC(=O)O[C@H](C)OC(=O)c1ccc2c(c1)cc(C(=O)NC1CCN(C(C)C)CC1)n2Cc1cc(-c2ccc(Cl)s2)on1", "Potency": "50.9 µM (active)"}, {"smiles": "CN(CCOc1ccc(NS(C)(=O)=O)cc1)CCc1ccc(NS(C)(=O)=O)cc1", "Potency": "inactive"}, {"smiles": "C#CC(C)(CC)OC(=O)c1ccccc1C(=O)O", "note": "(stereo not given)", "Potency": "inactive"}, {"smiles": "O=C1OC(=O)C2C3C=CC(C3)C12", "note": "(stereo not given)", "Potency": "inactive"}, {"smiles": "CCCCC(CC)COC(=O)CCCCCCCCC(=O)OCC(CC)CCCC", "note": "(stereo not given)", "Potency": "inactive"}, {"smiles": "CC(=O)CC(C)C", "Potency": "inactive"}, {"smiles": "O=C(O)c1snc(Cl)c1Cl", "Potency": "inactive"}, {"smiles": "N#CSCC(=O)O", "Potency": "inactive"}, {"smiles": "O=C(O)c1c(Cl)cccc1Cl", "Potency": "inactive"}, {"smiles": "C=CS(=O)(=O)O", "Potency": "inactive"}, {"smiles": "CC1=CC(=O)CC(C)(C)C1=O", "Potency": "inactive"}, {"smiles": "CCCCNc1ccc(C(=O)OCCN(C)C)cc1", "Potency": "inactive"}, {"smiles": "C=CC(=O)OCCCCCCCCCC", "Potency": "inactive"}, {"smiles": "CCOC(=O)Oc1ccc(CCNC(=O)[C@H](CCSC)NC(C)=O)cc1OC(=O)OCC", "Potency": "inactive"}, {"smiles": "CC(C)(C)C1(CCc2ccc(Cl)cc2)CO1", "note": "(stereo not given)", "Potency": "inactive"}, {"smiles": "CS(=O)(=O)c1ccc([C@@H](C[C@H]2CCC(=O)C2)C(=O)Nc2cnccn2)cc1Cl", "Potency": "inactive"}, {"smiles": "CCN(CC)C(C)CN1c2ccccc2Sc2ccccc21", "note": "(stereo not given)", "Potency": "inactive"}, {"smiles": "CC(=O)c1ccc(C(C)=O)cc1", "Potency": "inactive"}, {"smiles": "C=CC(C)(CCC=C(C)C)OC(=O)C(C)C", "note": "(stereo not given)", "Potency": "inactive"}, {"smiles": "Cc1ccccc1N1CCN(CCc2nnc3n2CCCC3)CC1", "Potency": "inactive"}, {"smiles": "N#Cc1ccc(CC(=O)c2cccc(C(F)(F)F)c2)cc1", "Potency": "inactive"}, {"smiles": "C[C@]1(Cn2ccnn2)[C@H](C(=O)O)N2C(=O)C[C@H]2S1(=O)=O", "Potency": "inactive"}, {"smiles": "O=C(CO)[C@@H](O)[C@H](O)[C@H](O)CO", "Potency": "inactive"}, {"smiles": "O=c1cccccc1O", "Potency": "inactive"}, {"smiles": "N#Cc1c(F)cccc1F", "Potency": "inactive"}, {"smiles": "COC(=O)c1c(C)cc(O)c(C)c1O", "Potency": "inactive"}, {"smiles": "CCCCOC(=O)CC", "Potency": "inactive"}, {"smiles": "CCCCCOC(=O)CCC", "Potency": "inactive"}, {"smiles": "Cc1oc(-c2ccccc2)nc1CCC(=O)c1ccc(CC2SC(=O)NC2=O)cc1", "note": "(stereo not given)", "Potency": "inactive"}, {"smiles": "CCC=O", "Potency": "inactive"}, {"smiles": "CC(=O)O[C@@H]1CC2CCC1(C)C2(C)C", "note": "(stereo not given in full)", "Potency": "inactive"}, {"smiles": "CC(C)OC(=O)c1ccccc1", "Potency": "inactive"}, {"smiles": "Clc1cc(Cl)cc(Cl)c1", "Potency": "inactive"}, {"smiles": "CC(C)(C)NCC(O)c1cc(O)cc(O)c1", "note": "(stereo not given)", "Potency": "10.6 µM (active)"}, {"smiles": "CC(C)(C)c1cc(CCC(=O)OCCSCCOC(=O)CCc2cc(C(C)(C)C)c(O)c(C(C)(C)C)c2)cc(C(C)(C)C)c1O", "Potency": "inactive"}, {"smiles": "Nc1ccc(Oc2cccc(Oc3ccc(N)cc3)c2)cc1", "Potency": "inactive"}, {"smiles": "O=C(CCCl)NCc1ccccc1", "Potency": "inactive"}, {"smiles": "CCCCCCCC(=O)OCC", "Potency": "inactive"}]}]}
